Measured values reported in PubChem BioAssay (EPA / NIEHS).
Records with an inconclusive call do not appear. Active and inactive are the calls of the source. How the source made its calls: active means hit-call score of the fitted dose curve at least 0.9, where 1 is the maximum; inconclusive means response in the unintended direction; inactive means score below 0.9.

Assays:
[1] = ACEA_ER_AUC_viability: ACEA Biosciences xCELLigence Real-Time Cell Analysis on Estrogen Receptor Agonism for Viability (AID 2283782);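 further: hit means loss of impedance signal meaning reduced cell growth or viability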
Method in brief: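 Viability endpoint: reduced impedance area under the curve relative to DMSO, recorded by real-time electrode sensing over ~80 h of continuous exposure. Duplicate plates of T47D in hormone-depleted medium; eight concentrations, 1:4 dilutions, 100 uM maximum.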

[2] = ACEA_AR_antagonist_AUC_viability: ACEA Biosciences xCELLigence Real-Time Cell Analysis on Androgen Receptor Antagonism for Viability (AID 2283776);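 further: 22Rv1 human prostate cancer cells growing on impedance electrode plates; area under impedance growth curve at 80 h after dosing as viability; hits lower the growth signal relative to DMSO meaning cytotoxicity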
Method in brief: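 22Rv1 prostate cells, continuous dosing up to 100 uM final (0.5% DMSO max), duplicate plates. Growth measured by impedance; AUC at 80 h, loss of signal vs DMSO.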

AR (gene 367) [3] = target: AR (gene 367) (UniProt P10275); assay: ACEA_AR_antagonist_80hr: ACEA Biosciences xCELLigence Real-Time Cell Analysis on Androgen Receptor Antagonism for Proliferation (AID 2283787);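 further: 22Rv1 human prostate cancer cells with growth followed by electrical impedance; hits lower the impedance growth signal relative to DMSO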
Method in brief: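 Impedance-based real-time growth of 22Rv1 prostate cells, read 80 h after dosing. Eight concentrations, 1:4 series, top 100 uM final (0.5% DMSO), n = 2; signal decrease scored against DMSO.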

[4] = STM_H9_NormalizedViability: Cytotoxicity Assessment at 120 hours in the Stemina devTOX quickPredict H9 human embryonic stem cell (hESC)-based Assay (AID 2283784)
Method in brief: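 Here, H9 cells received test compound with daily medium renewal. Each plate included methotrexate references (1uM, 5 nM), 0.1% DMSO and media blanks; CellTiter-Fluor RFU was normalized to DMSO.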

AR (gene 367) [5] = target: AR (gene 367) (UniProt P10275); assay: ACEA_AR_agonist_80hr: ACEA Biosciences xCELLigence Real-Time Cell Analysis on Androgen Receptor Agonism for Proliferation (AID 2283783);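 further: hits increase impedance growth signal above DMSO baseline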
Method in brief: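 Eight concentrations, 1:4 serial dilution from a 100 uM final top, in biological duplicate. Impedance-based real-time growth of 22Rv1 cells after overnight baseline, recorded hourly and read at 80 hours. Controls: testosterone, MG132, assay media.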

Chain of AR (gene 367) (P10275 whole entry, looked up): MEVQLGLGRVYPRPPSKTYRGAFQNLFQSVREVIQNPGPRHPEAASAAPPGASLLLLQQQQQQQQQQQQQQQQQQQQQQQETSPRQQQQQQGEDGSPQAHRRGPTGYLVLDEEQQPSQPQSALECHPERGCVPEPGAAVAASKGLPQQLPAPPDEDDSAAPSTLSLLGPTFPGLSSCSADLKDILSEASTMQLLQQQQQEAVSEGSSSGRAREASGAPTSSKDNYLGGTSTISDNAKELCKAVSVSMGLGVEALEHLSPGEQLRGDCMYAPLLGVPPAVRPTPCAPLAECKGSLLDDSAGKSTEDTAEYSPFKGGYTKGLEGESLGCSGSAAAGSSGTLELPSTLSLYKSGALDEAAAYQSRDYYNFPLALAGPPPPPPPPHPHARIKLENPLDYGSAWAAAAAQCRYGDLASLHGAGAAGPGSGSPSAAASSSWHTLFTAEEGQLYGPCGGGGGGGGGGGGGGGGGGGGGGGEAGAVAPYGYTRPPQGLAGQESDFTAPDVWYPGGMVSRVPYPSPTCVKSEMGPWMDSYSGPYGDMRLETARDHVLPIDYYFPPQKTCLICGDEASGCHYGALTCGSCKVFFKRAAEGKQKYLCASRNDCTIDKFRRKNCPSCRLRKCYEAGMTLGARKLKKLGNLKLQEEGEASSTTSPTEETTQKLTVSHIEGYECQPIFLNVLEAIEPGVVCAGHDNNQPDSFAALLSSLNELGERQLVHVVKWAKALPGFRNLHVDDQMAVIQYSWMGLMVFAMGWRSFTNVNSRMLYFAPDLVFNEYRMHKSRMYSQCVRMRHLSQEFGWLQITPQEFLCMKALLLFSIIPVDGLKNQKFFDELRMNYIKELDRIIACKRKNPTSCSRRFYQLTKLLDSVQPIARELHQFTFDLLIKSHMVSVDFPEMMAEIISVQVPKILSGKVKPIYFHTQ

CCOP(OCC)OCC
outcome [1]: inactive

Cc1ccccc1C(=O)Nc1cccc(OC(C)C)c1
outcome [2]: inactive | outcome (AR (gene 367) [3]): inactive

Cc1cc(=O)[nH]o1
outcome [1]: inactive

O=C/C=C/c1ccccc1
outcome [2]: inactive | outcome [1]: inactive

C[C@H]1O[C@@H](O[C@H]2[C@@H](O)C[C@H](O[C@H]3[C@@H](O)C[C@H](O[C@H]4CC[C@@]5(C)[C@H](CC[C@@H]6[C@@H]5CC[C@]5(C)[C@@H](C7=CC(=O)OC7)CC[C@]65O)C4)O[C@@H]3C)O[C@@H]2C)C[C@H](O)[C@@H]1O
AC50 [1]: 0.159 µM (active)

O=C(O)C(F)(F)C(F)(F)C(F)(F)C(F)(F)C(F)(F)C(F)(F)C(F)(F)C(F)(F)C(F)(F)C(F)(F)F
outcome [2]: inactive | outcome [1]: inactive

ClCC(Cl)CCl
outcome [2]: inactive | outcome [4]: inactive

O=[N+]([O-])c1ccc(O)c([N+](=O)[O-])c1
AC50 [2]: 50 µM (active) | outcome (AR (gene 367) [5]): inactive | outcome [4]: inactive | AC50 (AR (gene 367) [3]): 50 µM (active)

ClC1(Cl)C2(Cl)C3(Cl)C4(Cl)C(Cl)(Cl)C5(Cl)C3(Cl)C1(Cl)C5(Cl)C24Cl (configuration not stated)
outcome [2]: inactive | outcome [4]: inactive | outcome (AR (gene 367) [3]): inactive

CCN1CCC2(CC1)COc1cc3c(cc12)N(C(=O)c1ccc(-c2ccc(-c4nnc(C)o4)cc2C)cc1)CC3
AC50 [2]: 10.4 µM (active) | AC50 [1]: 8.01 µM (active) | outcome (AR (gene 367) [5]): inactive | AC50 [4]: 8.14 µM (active) | AC50 (AR (gene 367) [3]): 8.66 µM (active)

O=c1[nH]c(=O)[nH]c(=O)[nH]1
outcome [2]: inactive | outcome [1]: inactive | outcome (AR (gene 367) [5]): inactive | outcome (AR (gene 367) [3]): inactive

O=C(Nc1ccc2[nH]ccc2c1)c1cc2cc(F)ccc2n1Cc1cccc(F)c1
AC50 [2]: 10 µM (active) | outcome [4]: inactive

NC(=O)CF
outcome [1]: inactive

CC1CN1P(=O)(N1CC1C)N1CC1C (configuration not stated)
AC50 [1]: 64.1 µM (active)

Cn1sc(Cl)cc1=O
AC50 [2]: 80.7 µM (active) | AC50 [1]: 86.9 µM (active)

CCc1ccccc1C
outcome [1]: inactive

CCC(=O)C(CC(C)N(C)C)(c1ccccc1)c1ccccc1 (configuration not stated)
AC50 [2]: 32.9 µM (active) | AC50 [1]: 36.2 µM (active) | AC50 (AR (gene 367) [3]): 28.2 µM (active)

CCC1(c2ccc(N)cc2)CCC(=O)NC1=O (configuration not stated)
outcome [2]: inactive | outcome [1]: inactive | outcome (AR (gene 367) [3]): inactive

CC(C)(c1ccc(OCC2CO2)cc1)c1ccc(OCC2CO2)cc1 (configuration not stated)
outcome [2]: inactive | outcome (AR (gene 367) [5]): inactive | outcome (AR (gene 367) [3]): inactive

CC(=O)OC(c1ccccc1)C(Cl)(Cl)Cl (configuration not stated)
outcome [1]: inactive

CC(C)=C[C@@H]1[C@@H](C(=O)OCc2coc(Cc3ccccc3)c2)C1(C)C
outcome [1]: inactive

CN(C)N=O
outcome [2]: inactive | outcome [1]: inactive

O=C(O)C(Cl)(Cl)Cl
outcome [2]: inactive | outcome [4]: inactive

C=CC(=O)OCCCCCC(C)C
AC50 (AR (gene 367) [5]): 50 µM (active)

COP(=O)(OC)OC
outcome (AR (gene 367) [3]): inactive

Cc1ccc2ccccc2c1C
AC50 (AR (gene 367) [3]): 16.6 µM (active)
